Measured values: PubChem BioAssay AID504332 (National Center for Advancing Translational Sciences (NCATS), 2011)
Values joined by “and” are separate entries in the source; they are usually repeats but may differ in a detail not shown here. Equal values may be shown once. About 31,000 (8.9%) of roughly 350,000 compounds were called active. Inconclusive results (about 15%) are left out. The call rests on the fitted dose curve; in most records, active means well fitted inhibition curve with a large enough effect; inconclusive means small, poorly fitted or top-dose-only effect; inactive means no such curve, though single readings can be large or run the other way. The full list was thinned out, with actives kept by preference.

Each molecule was assayed against Histone-lysine N-methyltransferase EHMT2 (Homo sapiens) (UniProt Q96KQ7) (assay: qHTS Assay for Inhibitors of Histone Lysine Methyltransferase G9a). Details: G9a H3K9 monomethylation, AlphaScreen, 2 h; series mostly up to 59 µM; activity, negative = inhibition: at the top concentration.
How it was run: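 Enzyme 20 nM + cpd, 15 min RT; add b-H3K9 pep 500 nM / SAM 20 uM; 2 h RT; anti-H3K9me1 Ab 0.5 ug/mL + SA donor / anti-rabbit acceptor beads 20 ug/mL each, 10 min; AlphaScreen read.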
Further: nearly all actives have a fitted effect of over 75% in size.
On the % scale 0 is the no-effect control and ±100 the full control effect; potency means the concentration at half of the fitted maximal effect.

Chain of Histone-lysine N-methyltransferase EHMT2 (Homo sapiens) (Q96KQ7 913-1193 limits assumed): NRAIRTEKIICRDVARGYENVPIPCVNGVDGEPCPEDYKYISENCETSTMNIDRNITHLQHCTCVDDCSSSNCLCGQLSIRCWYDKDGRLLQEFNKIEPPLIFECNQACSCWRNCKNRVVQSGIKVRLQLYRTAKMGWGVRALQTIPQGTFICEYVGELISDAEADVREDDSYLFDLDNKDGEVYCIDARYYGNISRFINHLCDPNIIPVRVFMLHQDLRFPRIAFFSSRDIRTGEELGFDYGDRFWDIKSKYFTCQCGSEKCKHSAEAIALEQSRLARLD

Potency, active:
Cc1ccc(S(=O)(=O)N/N=C\c2cc3c(cc2[N+](=O)[O-])OCO3)cc1 5.62 µM
COc1ccc(C(C[N+](=O)[O-])n2nc(C)cc2C)cc1 (stereo not given) 6.31 µM
Cc1ccc(-c2n[nH]c(=S)n2/N=C/c2cc3c(cc2[N+](=O)[O-])OCO3)cc1 1.26 µM
O=C(c1ccc2ccccc2n1)N1CCN(c2ccccc2Cl)CC1 44.7 µM
S=c1[nH]nc(-c2ccc(Cl)cc2)n1CC1CCCO1 (stereo not given) 7.94 µM
O=S(=O)(NC(=S)Nc1ccccc1)c1ccc(F)cc1 1.58 µM
Cc1c(NC(=O)/C=C/C(=O)O)cccc1[N+](=O)[O-] 39.8 µM
O=C(CCc1ccccc1)NNc1ccc(F)cc1 31.6 µM
Cc1ccc(NC(=S)Nc2ncccc2C)c(C)c1 31.6 µM
COC(=O)C(=Nc1ccccc1)/C(C(=O)C(=O)N(C)c1ccccc1)=C(\O)c1ccc(Cl)cc1 20 µM
Cc1ccc(CSCC(N)C(=O)O)cc1 (stereo not given) 15.8 µM
C=C(C)CNC(=S)N/N=C/c1ccccc1OCC(=O)O 11.2 µM
Fc1ccc(-c2ccc(-c3nn4c(-c5ccco5)nnc4s3)o2)cc1 15.8 µM
O=[N+]([O-])c1cccc(/C([O-])=C(/C(=S)Nc2ccccc2F)[n+]2ccccc2)c1 28.2 µM
O=c1[nH]c(=S)[nH]c2[nH]c(=S)[nH]c12 1.58 µM and 1.26 µM
c1ccc(C2=Nc3cccc4cccc(c34)N2)cc1 8.91 µM
COc1ccccc1-c1nnc(NC(=O)c2cccc(N3C(=O)CCC3=O)c2)o1 1.41 µM
Cc1cccc(C)c1N1CCN(S(=O)(=O)N2CCOCC2)CC1 39.8 µM
COCCn1nnnc1C(c1cc2ccc(OC)cc2[nH]c1=O)N1CCc2ccccc2C1 (stereo not given) 5.62 µM
CC(=O)N(C1=C(Cl)C(=O)c2ccccc2C1=O)c1ccc(C(=O)O)cc1 0.891 µM
CC(=O)N1Cc2ccccc2CC1C(=O)O (stereo not given) 17.8 µM
C#CCOCCOCCOCCNc1nc(N2CCN(C(=O)[C@H](C(C)C)n3cc(CCO)nn3)CC2)nc(N2CCN(C(=O)[C@H](C(C)C)n3cc(CCO)nn3)CC2)n1 44.7 µM

Potency, inactive:
NS(=O)(=O)c1ccc(NC(=S)NC(=O)c2cccc(Br)c2)cc1

activity, negative = inhibition, inactive:
COc1ccccc1C(=O)COC(=O)CSCC(=O)Nc1cc(C)on1 -33.7% [at 102 µM]
COC(=O)CC1Oc2ccccc2-n2cc(-c3ccccc3)nc21 (stereo not given) -1.05%
CCOC(=O)c1cccc(NC(=O)c2cc(S(=O)(=O)N3CCCC(C)C3)cn2C)c1 (stereo not given) -1.91%
Cc1ccc2nc(-c3ccc(NC(=O)CN(C)S(=O)(=O)c4ccccc4)cc3)sc2c1 2.87% [at 102 µM]
C=C(C)CNc1cc(S(=O)(=O)N2CCOCC2)ccc1Oc1ccccc1 21.5% [at 12.7 µM]
c1ccc(-c2cc(-c3ccccc3)[nH]n2)cc1 26.9% [at 102 µM]
Cc1cc(NC(=O)CSc2nnc(Nc3ccccc3F)s2)no1 1.03% [at 102 µM]
COc1ccc(NC(=O)C(C)N2c3cccc4cccc(c34)S2(=O)=O)c(OC)c1 (stereo not given) 4.35% [at 102 µM]
O=C(COC(=O)c1cnccn1)Nc1ccc(Cl)cc1C(F)(F)F -3.19% [at 0.501 µM]
COc1ccc(-c2nc(Cn3c(=O)cc(C)c4c(C)nn(-c5ccccc5)c43)c(C)o2)c(OC)c1 -47.2%
CCOC(=O)C1(C)NC(c2ccco2)C2C(=O)N(c3ccccc3)C(=O)C21 (stereo not given) -5.49% [at 102 µM]
CC(C)c1ccc2oc(-c3cc(NC(=O)c4cccs4)ccc3Cl)nc2c1 15.9%
CCN1CCN(c2ccc(S(=O)(=O)N3CCCCC3)cc2NC(=O)Cc2c(Cl)cccc2Cl)CC1 40% [at 102 µM]
COc1ccc(CC(=O)OC(C)C(=O)Nc2ccc(S(N)(=O)=O)cc2)cc1 (stereo not given) -8.93% [at 2.33 µM]
CCN1N=C(c2ccccc2)CCC1=O 21.7% [at 0.501 µM]
CCOc1ccc(/C=N\NC(=O)c2c(C)nc3cc(C)ccn23)cc1 18% [at 0.501 µM]
COc1ccc(C/C(C)=N/NC(=O)c2ccncc2)cc1 16.5% [at 102 µM]
Cc1ccc2nc3c(cc(C(=O)NC4CCCCC4)c(=N)n3C(C)C)c(=O)n2c1 3.7%
O=C(Nc1ccc(S(=O)(=O)N2CCc3ccccc3C2)cc1)c1ccccc1 46.5% [at 12.7 µM]
COc1ccc(-c2nn(CC(=O)NC3CCCC3)c3c2cnc2ccc(F)cc23)cc1 4.34%
O=C(COc1ccccc1)OCc1cc(=O)n2nc(-c3cccs3)sc2n1 15.1%
CCNC(=O)Cn1nc(C)n2c(cc3c(OC)cccc32)c1=O 11.3%
Cc1ccc(-c2nn(CCC(=O)Nc3ccc(OC(F)(F)F)cc3)c(=O)c3ccccc23)cc1 1.21%
Cc1nn(-c2ccccc2)c2c1c(C)c(CCC(=O)NCC1CCCO1)c(=O)n2C (stereo not given) 51.1% [at 102 µM]
CCC(NC(=O)c1cc(COc2ccc(F)c(F)c2)on1)c1ccncc1 (stereo not given) 13.4% [at 12.7 µM]
Cc1cc([N+](=O)[O-])ccc1NC1CCCC1 -0.358%
CCOc1ccccc1CNS(=O)(=O)c1cc(-c2cc(C)no2)ccc1C 36% [at 102 µM]
O=C(OCC1OC(Oc2ccc(O)cc2)C(O)C(O)C1O)c1ccccc1 (stereo not given) 2.48% [at 12.7 µM]
O=c1cc2nc(-c3ccccc3)nc(SCCOc3ccc(Cl)cc3)n2[nH]1 -23.9%
OCC[C@H]1C[C@@H](O)[C@H](O)[C@@]2(OCCc3ccccc32)O1 -2.06% [at 2.33 µM]
O=C(Nc1cccc(Cl)c1Cl)c1ccccc1NC(=O)C1CC=CCC1C(=O)O (stereo not given) -46.5% [at 102 µM]
COc1cc(NC(=O)c2nc3ccccc3nc2C)cc(OC)c1OC -32.1%
CCCCN(C1CCS(=O)(=O)C1)S(=O)(=O)c1ccc(C(C)C)cc1 (stereo not given) -28.2% [at 102 µM]
COc1ccccc1N1CCN(C(=O)c2ccc(S(=O)(=O)N3CCCCC3)cc2)CC1 -28.9% [at 12.7 µM]
COc1ccc(NC(=O)Cn2c(-c3ccc(OC)cc3)cn(-c3ccc(C)cc3)c2=O)cc1 -31.1% [at 12.7 µM]
CCC(C)NC(=O)c1ccc(NC(=O)CC2SC(N3CCCCC3)=NC2=O)cc1 (stereo not given) -0.745% [at 12.7 µM]
COc1ccc(N2C(=O)C3CCCN3C2c2cccc(OC)c2)cc1 (stereo not given) -0.251% [at 102 µM]
S=C(NCc1ccco1)NCc1ccccc1Cl -7.27% [at 102 µM]
CC1CCC(N2CC(=O)N(CCC3=CCCCC3)C(c3ccc(F)cc3)C2=O)CC1 (stereo not given) 8.16%
O=C(/C=C/c1ccccc1[N+](=O)[O-])OC1CCCCC1=O (stereo not given) -0.9% [at 102 µM]
Cc1ccc2c(=O)c(C(=O)c3cccc(Cl)c3)cn(CC(=O)NCc3ccccc3)c2n1 4.96%
CCc1ccccc1NC(=O)CSc1nnc([C@@H](NC(=O)OC(C)(C)C)C(C)C)o1 10.1% [at 2.33 µM]
COc1cccc(C(=O)N(Cc2cccc(Cl)c2)Cc2ccco2)c1 -21.4%
Cc1oc2ncnc(N3CCOCC3)c2c1C(=O)NCCc1ccccc1 -7.19%
COc1ccc(CCNC(=O)CSc2nnc(CNC(=O)c3cccs3)o2)cc1OC 30% [at 12.7 µM]
CC(=O)c1ccc2c(ccc3ccccc32)c1 -4.88%
O=C(CCc1nc2sc3c(c2c(=O)[nH]1)CCCC3)NCC(=O)Nc1ccccc1Br -4.82% [at 12.7 µM]
Cc1ccc(NC(=O)C2CC(c3ccc(F)cc3)=NO2)cc1 (stereo not given) -18.1%
O=C(Cc1ccccc1)N1CCN(S(=O)(=O)c2ccc([N+](=O)[O-])cc2)CC1 0.141% [at 102 µM]
Cc1cccc(NC(=O)c2cccc(S(=O)(=O)N3CCCC3)c2)n1 -27.4% [at 102 µM]
COc1ccc(CCNC(=O)CCCCCNC(=O)N2CCn3c2nc2ccccc23)cc1OC 50.3% [at 102 µM]
Cc1ccccc1-c1nnc(SCC(=O)NCc2ccc3c(c2)OCO3)n1C -10.1% [at 12.7 µM]
CCN1C(=O)C(=O)N(CC(=O)Nc2cc(C)ccc2C)C1=O 1.01% [at 2.33 µM]
CCOC(=O)c1nc(-c2ccc3c(c2)OCO3)[nH]c1C -9.21%
O=C(CP(=O)(c1ccccc1)c1ccccc1)N1CCOCC1 71.6% [at 102 µM]
COc1ccc(CNC(=O)c2cc(C(=O)C3CC3)c[nH]2)cc1 36.9% [at 102 µM]
O=C(NCc1ccccc1)c1cc(-c2cccc(Cl)c2)on1 -0.805%
CCOc1ccccc1NC(=O)CN1CCCN(Cc2cccc(Cl)c2)S1(=O)=O 5.41%
O=C(OCc1cc(=O)n2nc(C3CC3)sc2n1)c1ccccc1Cl 0.251%
O=C(Nc1ccccc1N1CCCC1)c1ccc(F)c(S(=O)(=O)N2CCOCC2)c1 -5.62% [at 0.501 µM]
COCC1CCN(C(=O)C2CCC(=O)N(Cc3cccc(C(F)(F)F)c3)C2)CC1 (stereo not given) 15.3% [at 12.7 µM]
COc1ccc(Nc2ncc3c(n2)CCN(C(=O)OC(C)(C)C)C3)cc1 -31.3%
CCc1nc(N2CCN(c3nc(C)cc(C)n3)CC2)c2oc3ccccc3c2n1 2.59% [at 2.33 µM]
CC(C)NC(=O)NC(=O)CSc1nnc(-c2ccccc2F)n1N 12.1% [at 102 µM]
Cc1nc(SCCOc2ccc(Cl)cc2)[nH]c(=O)c1Cc1ccccc1 6.7%
CCn1c(SCC(=O)NCC2CCCO2)nc2ccccc21 (stereo not given) 19.8% [at 12.7 µM]
CSc1ccccc1NC(=O)COC(=O)CCCOc1ccc(C)cc1 61.2% [at 102 µM]
Cn1c(COc2ccccc2C(C)(C)C)nc2ccccc21 -0.125%
Cc1ccc(OCCNC(=O)CN2C(=O)NC3(CCCC3)C2=O)cc1 19.1% [at 2.33 µM]
COc1ccc(NS(=O)(=O)c2cccc(C(=O)NCCc3ccc(S(N)(=O)=O)cc3)c2)cc1 9.68% [at 12.7 µM]
Cc1ccc(Cl)cc1N1CCN(C(=O)c2cn(C)c3ccc(S(=O)(=O)N(C)C4CCCCC4)cc3c2=O)CC1 14%
O=C(Nc1cccc(Cl)c1)OCc1ccccn1 -10.1% [at 102 µM]
